Calls of active or inactive are those of the source.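 The calls were made as follows: active = peak inhibition above 30% at some tested dose, together with a fitted dose response curve; inactive = no inhibition at all doses, or no curve obtained.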
Each compound was assayed against Inward rectifier potassium channel 2 (Mus musculus) (UniProt P35561) (assay: off-target blockade of inward rectifier Kir2.1 – cell-based, FluxOR thallium flux, HEK293, CRC, selectivity assay for TASK1 inhibitor project, SAR follow-up (AID 652190)). Conditions: Kir2.1-expressing cells; series mostly up to 30 µM.
Inward rectifier potassium channel 2 (Mus musculus), sequence (P35561 whole entry, looked up): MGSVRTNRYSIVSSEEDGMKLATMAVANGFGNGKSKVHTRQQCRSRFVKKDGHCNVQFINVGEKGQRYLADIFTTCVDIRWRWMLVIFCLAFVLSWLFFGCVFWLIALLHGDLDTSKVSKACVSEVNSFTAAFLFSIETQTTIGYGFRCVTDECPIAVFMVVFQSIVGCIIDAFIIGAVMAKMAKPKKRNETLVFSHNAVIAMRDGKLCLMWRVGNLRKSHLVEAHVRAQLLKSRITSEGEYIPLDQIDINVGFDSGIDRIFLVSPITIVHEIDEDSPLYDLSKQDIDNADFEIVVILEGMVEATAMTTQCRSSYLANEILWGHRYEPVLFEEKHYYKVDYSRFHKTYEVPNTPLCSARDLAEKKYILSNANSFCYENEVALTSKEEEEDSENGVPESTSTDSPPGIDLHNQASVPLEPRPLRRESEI

outcome, inactive:
COc1ccccc1C(=O)Nc1cccc(NC(=O)c2cccc3ccccc23)c1, CCCC(=O)C1CCN(c2ncnc3c2CN(C(=O)c2ccc(-c4ccccc4)cc2)CC3)CC1, COc1ccccc1C(=O)Nc1cc(NC(=O)c2ccccc2C(C)C)ccc1F, COc1ccccc1C(=O)Nc1cc(NC(=O)c2cccc(C)c2)ccc1F, CC(C)c1ccccc1C(=O)Nc1cccc(NC(=O)c2ccccc2OC(F)(F)F)c1, COc1ccc(F)cc1C(=O)Nc1cccc(NC(=O)c2cccc(C)c2)c1, CC(C)Oc1ccccc1C(=O)Nc1cccc(NC(=O)c2ccccc2OC(F)(F)F)c1, Cc1cccc(C(=O)Nc2cccc(NC(=O)c3cccc(F)c3)c2)c1, COc1cnccc1C(=O)Nc1cccc(NC(=O)c2cccc(C)c2)c1, COc1ccc(CC(=O)NCc2ccccc2-c2ccccc2C(=O)NCc2ccc(F)cc2F)cc1, COc1c(F)cccc1C(=O)Nc1cccc(NC(=O)c2cccc(C)c2)c1

Source: PubChem BioAssay AID652190 (Johns Hopkins Ion Channel Center, 2013)
